# Source: PubChem BioAssay (NCATS)
# Records with an inconclusive call do not appear. A call without a number means that no potency is given here. Calls of active or inactive are those of the source. The call rests on the fitted dose curve; in most records, active means well fitted cell-killing curve with a large enough effect; inconclusive means small, poorly fitted or top-dose-only effect; inactive means no such curve, though single readings can be large or run the other way.
# Experiment: qHTS of pediatric cancer cell lines to identify multiple opportunities for drug repurposing: Primary screen for OHS-50 cells (AID 1347103); further: nearly all actives have a fitted effect of over 40% in size
# Conditions: OHS-50 osteosarcoma viability, CellTiter-Glo luminescence, 48 h; series mostly up to 57.3 µM
# Outline: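 Cells (500-1,000/well) rested 5 h, then received compounds for 48 h; metabolically active cells were measured by CellTiter-Glo luminescence. Final concentrations spanned up to 46 µM (MIPE, 11-point) or 0.59 nM-46 µM (NPC, 8-point) in primary screens, 11-point in follow-ups.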
# Potency means the concentration at half of the fitted maximal effect.
row,SMILES,Potency
1,CN(C)C(=O)Nc1ccc(Cl)c(Cl)c1,inactive
2,C[C@@H](O)[C@H]1C(=O)N2C(C(=O)O)=C(S[C@@H]3CN[C@H](CNS(N)(=O)=O)C3)[C@H](C)[C@H]12,inactive
3,CCOCCn1c(N2CCCN(C)CC2)nc2ccccc21,inactive
4,CCCCC(CC)COC(=O)c1ccc(N(C)C)cc1 (centres undefined),inactive
5,N#CCC(=O)NN,inactive
6,Cc1cc(NS(=O)(=O)c2ccc(N)cc2)nc(C)n1,inactive
7,CC(C)Cc1ccc(CC(=O)O)cc1,inactive
8,Oc1c(Cl)cc(Cl)c(Cl)c1Cc1c(O)c(Cl)cc(Cl)c1Cl,6.17 µM (active)
9,CC(C)n1c(/C=C/[C@@H](O)C[C@@H](O)CC(=O)O)c(-c2ccc(F)cc2)c2ccccc21,6.92 µM (active)
10,CC(=O)Nc1ccc(S(=O)(=O)Nc2ccc([N+](=O)[O-])cc2)cc1,inactive
11,Cc1c[nH]c2ccccc12,inactive
12,CCCCCCCCOc1ccc(C(=O)c2ccccc2)c(O)c1,inactive
13,Nc1nc(-c2ccccc2)c(Br)c(=O)[nH]1,inactive
14,Nc1ccc(S(=O)(=O)NCc2ccccc2)cc1,inactive
15,C=C1c2cccc(O)c2C(O)=C2C(=O)[C@]3(O)C(O)=C(C(N)=O)C(=O)[C@@H](N(C)C)[C@@H]3[C@@H](O)[C@H]12,inactive
16,Cc1cc(CC(=O)O)c(C)n1-c1ccc(Cl)cc1,inactive
17,CO[C@]12C[C@@H](COC(=O)c3cncc(Br)c3)CN(C)[C@@H]1Cc1cn(C)c3cccc2c13,inactive
18,Clc1cccc(C(c2ccc3nc[nH]c3c2)n2ccnc2)c1 (centres undefined),inactive
19,Cc1c(-c2ccccc2)oc2c(C(=O)OCCN3CCCCC3)cccc2c1=O,inactive
